The results in this text go back to PubChem BioAssay AID1240 (Sanford-Burnham Center for Chemical Genomics, 2008).

The structures appear in SMILES notation. Out of some 50,000 compounds screened, about 800 (1.6%) showed an effect of 50% or more. The sample as a whole holds a higher share of strong results than the screen did.

For the experiment, the target named is Bcl-2-like protein 10 (Homo sapiens) (UniProt Q9HD36). Description: Phenotype converters, Bcl-B/TR3 peptide binding displacement, primary biochemical FP (AID 1240).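 Also: 0% = Bcl-B with tracer peptide and DMSO and 100% = tracer peptide lacking Bcl-B.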 Particulars: GST-Bcl-B / FITC-TR3 peptide fluorescence polarization; stronger effect = higher value; compound at 3.75 mg/L.
Bcl-2-like protein 10 (Homo sapiens), sequence (Q9HD36 whole entry, looked up): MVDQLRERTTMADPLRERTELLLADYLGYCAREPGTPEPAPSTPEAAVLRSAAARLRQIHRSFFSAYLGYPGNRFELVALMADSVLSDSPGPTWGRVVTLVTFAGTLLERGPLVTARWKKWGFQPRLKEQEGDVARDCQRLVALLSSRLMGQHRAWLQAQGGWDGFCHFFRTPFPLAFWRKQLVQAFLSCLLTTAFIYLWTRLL
Regarding `COc1cc(/C=C2\SC(=NCc3ccccc3)N(Cc3ccccc3)C2=O)cc(Br)c1O`, the displacement is -5.7%. The value for `CCN1C(=O)/C(=C\c2ccc(Br)cc2)SC1=S` was 7.1%; that for `Cc1ccc(-c2csc(/C(C#N)=C\c3ccc(C)s3)n2)cc1` was -2.9%; that for `Cc1ccnc(NC(=O)COc2ccc(Cl)c(C)c2)c1` was 1.5%. The value for `COc1ccc(C2CC(=O)C3=C(C2)Nc2ccccc2NC3c2ccc(NC(C)=O)cc2)cc1OC` (configuration not stated) was -4.9%; that for `COc1ccc(C)cc1NC(=O)CN(Cc1ccccc1)S(=O)(=O)c1ccc(OC)c(OC)c1` was -46.5%.

As for `Cc1ccc(C(=O)Nc2ccc(N3CCOCC3)cc2)cc1C`, the displacement is 0.3%. To `Cc1ccc(C(=O)N/C(=C/c2ccc(Br)cc2)C(=O)NN)cc1` belongs -31.6%; to `Cc1cc(C)cc(N2C(=O)NC(=O)/C(=C\c3ccc(N(C)C)cc3)C2=O)c1`, 127%. To `C=CCc1ccccc1OCCn1cc(/C=C2/SC(=S)N(CC)C2=O)c2ccccc21` belongs 11.6%; to `COC(=O)c1cc(-c2cccs2)nc2ccc(Br)cc12`, 104%.

Turning to `COc1ccc(C2=NC(=Cc3ccc(Br)cc3)C(=O)O2)cc1`, the displacement is 22.5%.

With `Cc1no[n+]([O-])c1COc1cccc(/C=C2\SC(=S)NC2=O)c1`, the displacement amounted to -27.6%. `CCOc1cc(/C=C2/SC(=S)NC2=O)ccc1OC`: the displacement is 119%. With `CCOC(=O)C12CC3CC(CC(C3)C1)C2`, the displacement was found to be -12.2%. With `Cn1c(=O)c(C2=NS(=O)(=O)c3ccccc3N2)c(O)c2ccccc21`, the displacement is 2.1%.

Take `Cc1ccc(-c2ccccc2)n1-c1ccc(Cl)c(C(=O)O)c1`: the displacement was -41.6%. The value for `Cc1cccc(OCCn2c(N)nc3ccccc32)c1` was -10.3%. For the molecule `COc1ccc(/C=C2\SC(=O)NC2=S)cc1`, the displacement was determined as 67.8%. With `CCOc1cc(C2NC(=S)NC(C)=C2C(=O)Nc2ccc(Cl)cc2)ccc1O` (configuration not stated), the displacement is -3.2%. For the molecule `CCOc1cc(OCC)cc(C(=O)Nc2ccc3oc(-c4ccc(OC)cc4)nc3c2)c1`, the displacement was 4.2%. The value for `Cc1c(NC(=S)NC(=O)c2ccco2)cccc1-c1nc2ncccc2o1` was 9.2%; that for `Cc1ccc(OCC(=O)NC(C)c2ccccc2)cc1C` (configuration not stated) was 89.2%; that for `C=CCN1C(=O)/C(=C/c2cc(C)n(-c3ccc(C(=O)OC)cc3)c2C)SC1=S` was 109%.

Consider `Nc1c(Cc2ccccc2)ccc2c1C(=O)c1ccccc1C2=O`, for which the displacement worked out at 10.3%. To `Cc1cc(/C=N/O)c(C)n1-c1ccc(F)cc1` belongs 12.6%; to `O=C(O)CCCN1C(=O)/C(=C/c2cccc(Br)c2)SC1=S`, 91.2%. To `CCOC(=O)c1c(NC(=O)c2cccc(Cl)c2)sc(C(=O)Nc2cccc(C(F)(F)F)c2)c1C` belongs -3.3%; to `COC(C(=O)N1CCCCCC1)(c1ccccc1)c1ccccc1`, 16.8%. The value for `Cc1ccsc1/C=C1/SC(N2CCCC2)=NC1=O` was 1.4%. `O=C1OC(c2ccccc2I)=N/C1=C\c1cccc([N+](=O)[O-])c1`: the displacement is -4%. The value for `Cc1ccc2c(c1)NC(c1ccc(Cl)cc1Cl)C1=C(CC(C)(C)CC1=O)N2` (configuration not stated) was 13.5%. The value for `COc1ccc2c(c1OC)C(=O)OC2Nc1cccc(F)c1` (configuration not stated) was -0.4%. As to `CC1(C)CC(=O)C2=C(C1)Nc1ccccc1NC2c1ccc(-c2ccccc2[N+](=O)[O-])o1` (configuration not stated), the displacement is -15.9%. With `Cc1cccn2c(=O)c(C=O)c(N3CCC(C)CC3)nc12`, the displacement was determined as 17%. The value for `COc1ccc(OC)c(/C=C2/SC(NC(C)=O)=NC2=O)c1` was 156%. `CN(C1CCS(=O)(=O)C1)S(=O)C12CC3CC(CC(C3)C1)C2` (configuration not stated): the displacement worked out at -4.8%. To `CCOC(=O)C1=CN(c2ccc(OCC)cc2)C=C(C(=O)OCC)C1c1ccccc1F` belongs -12.6%; to `CCc1ccccc1NC(=O)c1cncc(Br)c1`, 5.4%; to `Cn1c(-n2c(CCCN3C(=O)c4ccccc4C3=O)nc3ccccc3c2=O)nc2ccccc21`, 35.4%. Take `Cc1ccc(N(CC(=O)O)S(=O)(=O)c2ccc(F)cc2)cc1`: the displacement came out at 8.4%. Regarding `COC(=O)CN1C(=O)/C(=C/c2ccc(OCc3ccc(Cl)cc3)c(OC)c2)SC1=S`, the displacement was 87.2%. To `COc1ccc(NC2(c3ccccc3)C(=O)c3c(Cl)c(Cl)c(Cl)c(Cl)c3C2=O)cc1` belongs 4.4%. To `COc1ccc(NC(=O)CN(c2cc(OC)ccc2OC)S(C)(=O)=O)cc1` belongs 13.1%. To `COc1ccc(C(=O)Nc2cc3nn(-c4ccc(OC)cc4)nc3cc2C)cc1` belongs 2.2%; to `O=C1NCC(c2ccccc2)C1C(=O)N/N=C\c1cc([N+](=O)[O-])cc(Br)c1O` (configuration not stated), 5.6%; to `Cc1ccc(S(=O)(=O)Oc2ccc(/C=C3\SC(=S)NC3=O)cc2)cc1`, -32.2%. Consider `CCOc1ccc(C=C2C(=O)NC(=O)NC2=O)cc1OCC`, for which the displacement turned out to be 14.1%.

With `O=C(Nc1cccc(C(F)(F)F)c1)c1cccc(N2C(=O)c3ccccc3C2=O)c1`, the displacement came to -5.6%. Consider `N#Cc1ccccc1NC(=O)c1ccc(-c2ccccc2)cc1`, for which the displacement was 12.6%.

Take `COc1ccc(C(=O)Nc2ccc(Br)cn2)cc1OC`: the displacement stood at 5.1%. In the case of `Cc1ccc(NS(=O)(=O)c2cccc([N+](=O)[O-])c2)cc1Cl`, the displacement was -0.2%. Regarding `CC1=Nc2ccccc2/C1=C\c1sc(=S)n(-c2ccccc2)c1O`, the displacement stood at 104%. For the molecule `Cc1ccc(-n2nc3cc(C)c(NC(=O)c4cccc(Cl)c4)cc3n2)cc1`, the displacement is -4.2%. To `CCOc1ccc(NC(=O)c2c(N)sc(-c3ccccc3)c2C)cc1` belongs -0.3%; to `CCOC(=O)C1=C(C)N=c2s/c(=C\C=C\c3ccccc3)c(=O)n2C1c1ccc(OC(C)=O)cc1` (configuration not stated), 16.9%; to `Cc1ccccc1C(=O)O/N=C(\N)c1cccc([N+](=O)[O-])c1`, -7.1%.
